# Measured values: PMC7862700, “An all-to-all approach to the identification of sequence-specific readers for epigenetic DNA modifications on cytosine”
# Key:
# Assay in all cases: DAPPL (digital affinity profiling via proximity ligation, sequencing); 10 mM Tris-HCl pH 7.5, 50 mM NaCl, 1 mM DTT, 4% glycerol, room temperature, 30 min; GST-TFs on glutathione beads, 16-mer random dsDNA library, 0.1% formaldehyde crosslink after washing; high values mean tight binding
# [1] = target: T1, FLI1 (Homo sapiens, UniProt Q01543 1-452); details: protein: recombinant; tags: N-terminal GST; dsDNA, one strand shown
# T1 sequence: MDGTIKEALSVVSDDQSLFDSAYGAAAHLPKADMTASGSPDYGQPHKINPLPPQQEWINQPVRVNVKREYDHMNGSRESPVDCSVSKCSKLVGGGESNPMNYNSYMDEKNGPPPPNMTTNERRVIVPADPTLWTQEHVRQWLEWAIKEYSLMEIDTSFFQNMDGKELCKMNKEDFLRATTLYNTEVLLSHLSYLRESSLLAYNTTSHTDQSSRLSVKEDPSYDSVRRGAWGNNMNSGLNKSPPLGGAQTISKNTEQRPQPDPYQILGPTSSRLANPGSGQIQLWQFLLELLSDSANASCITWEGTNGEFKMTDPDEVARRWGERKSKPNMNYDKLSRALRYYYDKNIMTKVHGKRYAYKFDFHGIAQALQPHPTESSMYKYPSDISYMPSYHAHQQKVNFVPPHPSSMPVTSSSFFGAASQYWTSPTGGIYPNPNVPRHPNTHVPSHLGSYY
# How it was run: (§1)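 After expression in yeast as GST fusions, human transcription factors were bound to glutathione beads, DNA-barcoded and mixed with a tag-only sample. The pools were incubated with 200 nmole of a 16-mer random double-stranded DNA library in Tris/NaCl/DTT/glycerol buffer (30 min, room temperature), washed and crosslinked with 0.1% formaldehyde. Proximity ligation with BsaI/T4 ligase ran for 1 h at 37 °C, before PCR amplification and sequencing on an Illumina NextSeq500. Binding signal is a hexamer's read frequency for a factor divided by its frequency for the tag-only sample.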
# [2] = target: T2, ELK1 (Homo sapiens, UniProt P19419 1-428); details: protein: recombinant; tags: N-terminal GST; dsDNA, one strand shown
# T2 sequence: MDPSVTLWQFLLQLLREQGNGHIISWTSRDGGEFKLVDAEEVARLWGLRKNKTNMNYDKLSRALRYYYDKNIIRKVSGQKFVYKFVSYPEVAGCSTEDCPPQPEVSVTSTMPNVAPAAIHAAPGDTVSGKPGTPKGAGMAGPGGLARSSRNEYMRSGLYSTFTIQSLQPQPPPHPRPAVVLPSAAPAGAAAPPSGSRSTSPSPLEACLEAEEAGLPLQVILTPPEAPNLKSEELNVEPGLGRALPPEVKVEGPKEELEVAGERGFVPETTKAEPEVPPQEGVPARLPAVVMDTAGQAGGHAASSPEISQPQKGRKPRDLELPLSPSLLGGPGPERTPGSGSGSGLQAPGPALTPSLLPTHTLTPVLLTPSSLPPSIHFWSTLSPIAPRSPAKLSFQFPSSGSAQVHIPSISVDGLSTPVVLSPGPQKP
# How it was run: as §1
# [3] = target: T3, GABPA (Homo sapiens, UniProt Q06546 1-454); details: protein: recombinant; tags: N-terminal GST; dsDNA, one strand shown
# T3 sequence: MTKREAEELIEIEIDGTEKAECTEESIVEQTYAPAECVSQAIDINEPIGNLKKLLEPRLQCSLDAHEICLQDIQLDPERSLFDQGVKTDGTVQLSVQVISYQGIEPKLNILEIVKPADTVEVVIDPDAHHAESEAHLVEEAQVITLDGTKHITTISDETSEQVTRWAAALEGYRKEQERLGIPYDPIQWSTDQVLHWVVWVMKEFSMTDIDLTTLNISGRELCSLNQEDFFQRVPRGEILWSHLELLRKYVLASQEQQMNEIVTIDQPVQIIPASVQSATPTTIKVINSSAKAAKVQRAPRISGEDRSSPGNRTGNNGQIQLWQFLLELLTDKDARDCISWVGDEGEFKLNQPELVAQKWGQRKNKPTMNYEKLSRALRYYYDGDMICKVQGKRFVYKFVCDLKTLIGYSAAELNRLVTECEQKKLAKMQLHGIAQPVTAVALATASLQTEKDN
# How it was run: as §1
# [4] = target: T4, ERG (Homo sapiens, UniProt P11308 1-479); details: protein: recombinant; tags: N-terminal GST; dsDNA, one strand shown
# T4 sequence: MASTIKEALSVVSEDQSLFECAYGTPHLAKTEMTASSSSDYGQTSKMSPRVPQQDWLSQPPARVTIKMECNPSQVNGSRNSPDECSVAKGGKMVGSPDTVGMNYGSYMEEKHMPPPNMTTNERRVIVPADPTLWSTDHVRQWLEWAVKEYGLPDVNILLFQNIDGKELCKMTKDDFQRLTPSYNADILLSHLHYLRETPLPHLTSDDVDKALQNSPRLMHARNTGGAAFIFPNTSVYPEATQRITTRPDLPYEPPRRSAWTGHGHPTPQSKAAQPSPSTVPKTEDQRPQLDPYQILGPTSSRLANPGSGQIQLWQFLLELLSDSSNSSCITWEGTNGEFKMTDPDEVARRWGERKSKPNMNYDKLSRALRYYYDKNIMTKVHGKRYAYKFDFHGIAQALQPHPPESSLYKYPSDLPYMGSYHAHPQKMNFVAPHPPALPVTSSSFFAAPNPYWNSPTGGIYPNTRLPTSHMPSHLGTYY
# How it was run: as §1
# [5] = target: ELF1 (Homo sapiens, UniProt P32519 1-619); details: protein: recombinant; tags: N-terminal GST; dsDNA, one strand shown
# ELF1, sequence (P32519 whole entry): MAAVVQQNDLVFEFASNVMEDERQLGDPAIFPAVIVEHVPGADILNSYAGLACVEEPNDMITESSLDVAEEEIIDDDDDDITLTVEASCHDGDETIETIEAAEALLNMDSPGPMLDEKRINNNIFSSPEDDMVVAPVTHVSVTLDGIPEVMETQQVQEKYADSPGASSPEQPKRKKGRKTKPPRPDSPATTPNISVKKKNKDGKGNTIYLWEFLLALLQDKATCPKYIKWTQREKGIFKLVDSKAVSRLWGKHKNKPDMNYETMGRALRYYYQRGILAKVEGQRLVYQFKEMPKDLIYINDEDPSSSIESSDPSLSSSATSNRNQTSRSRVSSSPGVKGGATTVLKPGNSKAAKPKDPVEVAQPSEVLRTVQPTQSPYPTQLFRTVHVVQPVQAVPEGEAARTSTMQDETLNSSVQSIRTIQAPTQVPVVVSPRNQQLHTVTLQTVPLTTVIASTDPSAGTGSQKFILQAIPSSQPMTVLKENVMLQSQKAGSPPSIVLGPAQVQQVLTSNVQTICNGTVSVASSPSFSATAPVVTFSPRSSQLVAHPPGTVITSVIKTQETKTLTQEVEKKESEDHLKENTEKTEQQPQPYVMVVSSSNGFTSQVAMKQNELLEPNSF
# How it was run: as §1
# [6] = target: T5, EHF (Homo sapiens, UniProt Q9NZC4 1-300); details: protein: recombinant; tags: N-terminal GST; dsDNA, one strand shown
# T5 sequence: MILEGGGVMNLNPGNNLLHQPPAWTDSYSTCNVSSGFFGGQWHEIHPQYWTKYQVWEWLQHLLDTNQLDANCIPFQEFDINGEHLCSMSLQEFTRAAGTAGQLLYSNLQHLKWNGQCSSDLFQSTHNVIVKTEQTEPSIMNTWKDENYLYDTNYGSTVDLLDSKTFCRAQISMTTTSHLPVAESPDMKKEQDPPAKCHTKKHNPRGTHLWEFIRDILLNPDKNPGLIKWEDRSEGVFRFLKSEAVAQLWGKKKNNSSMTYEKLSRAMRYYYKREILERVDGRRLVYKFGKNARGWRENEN
# How it was run: as §1
# [7] = target: SPI1 (Homo sapiens, UniProt P17947 1-270); details: protein: recombinant; tags: N-terminal GST; dsDNA, one strand shown
# How it was run: as §1
# [8] = target: SPIB (Homo sapiens, UniProt Q01892 1-262); details: protein: recombinant; tags: N-terminal GST; dsDNA, one strand shown
# SPIB, sequence (Q01892 whole entry): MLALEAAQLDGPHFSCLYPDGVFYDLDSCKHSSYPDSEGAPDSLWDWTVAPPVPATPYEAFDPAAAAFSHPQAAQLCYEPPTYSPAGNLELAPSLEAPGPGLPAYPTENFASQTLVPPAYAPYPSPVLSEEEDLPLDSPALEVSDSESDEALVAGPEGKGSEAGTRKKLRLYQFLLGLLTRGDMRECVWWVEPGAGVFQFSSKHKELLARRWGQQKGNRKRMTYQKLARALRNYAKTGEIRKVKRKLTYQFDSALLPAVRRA
# How it was run: as §1
# [9] = target: T6, ELK3 (Homo sapiens, UniProt P41970 1-407); details: protein: recombinant; tags: N-terminal GST; dsDNA, one strand shown
# T6 sequence: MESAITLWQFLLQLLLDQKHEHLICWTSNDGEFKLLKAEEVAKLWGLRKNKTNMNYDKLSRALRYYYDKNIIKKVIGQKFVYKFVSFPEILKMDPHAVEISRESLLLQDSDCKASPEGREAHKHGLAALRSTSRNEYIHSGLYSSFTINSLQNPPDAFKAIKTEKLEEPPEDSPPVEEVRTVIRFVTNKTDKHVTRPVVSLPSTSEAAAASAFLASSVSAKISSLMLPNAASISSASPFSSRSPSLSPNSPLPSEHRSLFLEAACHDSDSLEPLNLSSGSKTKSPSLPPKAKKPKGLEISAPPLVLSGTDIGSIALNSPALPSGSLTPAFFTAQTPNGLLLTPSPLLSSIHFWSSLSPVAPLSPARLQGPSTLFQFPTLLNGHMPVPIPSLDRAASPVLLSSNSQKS
# How it was run: as §1
# [10] = target: T7, FEV (Homo sapiens, UniProt Q99581 1-238); details: protein: recombinant; tags: N-terminal GST; dsDNA, one strand shown
# T7 sequence: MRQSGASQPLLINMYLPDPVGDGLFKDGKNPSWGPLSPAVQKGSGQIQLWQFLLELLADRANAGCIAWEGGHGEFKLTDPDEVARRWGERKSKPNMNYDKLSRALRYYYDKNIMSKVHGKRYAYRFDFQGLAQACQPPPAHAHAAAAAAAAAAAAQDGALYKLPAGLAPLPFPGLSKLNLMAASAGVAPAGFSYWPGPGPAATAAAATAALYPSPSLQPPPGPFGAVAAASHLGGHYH
# How it was run: as §1
# [11] = target: ETV5 (Homo sapiens, UniProt P41161 1-510); details: protein: recombinant; tags: N-terminal GST; dsDNA, one strand shown
# ETV5, sequence (P41161 whole entry): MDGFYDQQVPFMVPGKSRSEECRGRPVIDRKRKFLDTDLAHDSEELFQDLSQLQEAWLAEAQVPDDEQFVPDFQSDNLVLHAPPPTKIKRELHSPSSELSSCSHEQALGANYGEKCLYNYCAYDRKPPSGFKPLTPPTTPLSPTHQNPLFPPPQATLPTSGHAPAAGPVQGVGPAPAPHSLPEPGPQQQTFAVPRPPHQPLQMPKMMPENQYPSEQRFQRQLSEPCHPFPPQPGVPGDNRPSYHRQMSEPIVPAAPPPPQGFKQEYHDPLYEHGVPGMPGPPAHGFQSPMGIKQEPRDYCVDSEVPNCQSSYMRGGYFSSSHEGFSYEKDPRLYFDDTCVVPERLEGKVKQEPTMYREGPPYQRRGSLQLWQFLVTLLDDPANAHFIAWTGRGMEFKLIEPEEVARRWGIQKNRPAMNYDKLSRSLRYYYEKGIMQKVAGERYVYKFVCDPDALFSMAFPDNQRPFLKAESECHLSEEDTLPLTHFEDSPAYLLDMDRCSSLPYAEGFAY
# How it was run: as §1
# [12] = target: HSF1 (Homo sapiens, UniProt Q00613 1-529); details: protein: recombinant; tags: N-terminal GST; chain copies: 3; dsDNA, one strand shown
# HSF1, sequence (Q00613 whole entry): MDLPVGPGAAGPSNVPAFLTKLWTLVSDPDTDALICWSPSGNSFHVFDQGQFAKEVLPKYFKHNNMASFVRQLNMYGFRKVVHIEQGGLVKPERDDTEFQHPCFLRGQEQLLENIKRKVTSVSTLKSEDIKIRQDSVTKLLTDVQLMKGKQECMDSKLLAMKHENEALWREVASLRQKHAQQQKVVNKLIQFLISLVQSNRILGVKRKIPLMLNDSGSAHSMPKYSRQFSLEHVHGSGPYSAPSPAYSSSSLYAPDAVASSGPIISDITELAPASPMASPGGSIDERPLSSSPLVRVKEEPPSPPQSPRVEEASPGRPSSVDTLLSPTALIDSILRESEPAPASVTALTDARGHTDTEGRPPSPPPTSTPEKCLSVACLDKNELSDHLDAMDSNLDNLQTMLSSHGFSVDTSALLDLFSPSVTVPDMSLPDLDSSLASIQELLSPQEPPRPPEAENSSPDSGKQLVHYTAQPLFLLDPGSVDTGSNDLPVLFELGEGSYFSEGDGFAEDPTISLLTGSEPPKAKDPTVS
# How it was run: as §1
# [13] = target: T8, SPIC (Homo sapiens, UniProt Q8N5J4 1-248); details: protein: recombinant; tags: N-terminal GST; dsDNA, one strand shown
# T8 sequence: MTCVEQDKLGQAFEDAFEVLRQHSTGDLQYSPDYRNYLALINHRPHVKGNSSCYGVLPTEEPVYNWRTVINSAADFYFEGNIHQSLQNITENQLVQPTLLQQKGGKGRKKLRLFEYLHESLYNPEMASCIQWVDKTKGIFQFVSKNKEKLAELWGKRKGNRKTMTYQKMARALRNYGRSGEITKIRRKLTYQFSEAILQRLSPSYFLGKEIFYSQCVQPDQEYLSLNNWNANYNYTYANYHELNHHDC
# How it was run: as §1
# [14] = target: ELF4 (Homo sapiens, UniProt Q99607 1-663); details: protein: recombinant; tags: N-terminal GST; dsDNA, one strand shown
# ELF4, sequence (Q99607 whole entry): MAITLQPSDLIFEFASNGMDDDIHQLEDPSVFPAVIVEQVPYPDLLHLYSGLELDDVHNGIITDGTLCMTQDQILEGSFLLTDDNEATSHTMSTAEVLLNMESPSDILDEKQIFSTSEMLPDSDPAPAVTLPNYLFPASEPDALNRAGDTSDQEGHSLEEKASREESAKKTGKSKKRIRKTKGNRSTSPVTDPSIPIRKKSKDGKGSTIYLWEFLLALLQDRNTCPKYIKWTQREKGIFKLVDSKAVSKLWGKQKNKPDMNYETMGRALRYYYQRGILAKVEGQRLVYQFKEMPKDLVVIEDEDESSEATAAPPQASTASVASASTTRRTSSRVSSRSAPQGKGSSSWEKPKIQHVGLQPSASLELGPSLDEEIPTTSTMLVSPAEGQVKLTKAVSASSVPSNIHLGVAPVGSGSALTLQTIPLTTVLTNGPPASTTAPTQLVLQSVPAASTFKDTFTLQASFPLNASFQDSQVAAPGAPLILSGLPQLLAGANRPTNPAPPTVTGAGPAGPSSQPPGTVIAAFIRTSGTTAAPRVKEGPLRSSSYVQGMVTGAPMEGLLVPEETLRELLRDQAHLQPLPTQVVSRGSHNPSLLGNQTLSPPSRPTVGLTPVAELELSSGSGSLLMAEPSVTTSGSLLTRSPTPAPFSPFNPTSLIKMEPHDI
# How it was run: as §1
# [15] = target: T9, ELK4 (Homo sapiens, UniProt P28324-2 1-405); details: protein: recombinant; tags: N-terminal GST; dsDNA, one strand shown
# T9 sequence: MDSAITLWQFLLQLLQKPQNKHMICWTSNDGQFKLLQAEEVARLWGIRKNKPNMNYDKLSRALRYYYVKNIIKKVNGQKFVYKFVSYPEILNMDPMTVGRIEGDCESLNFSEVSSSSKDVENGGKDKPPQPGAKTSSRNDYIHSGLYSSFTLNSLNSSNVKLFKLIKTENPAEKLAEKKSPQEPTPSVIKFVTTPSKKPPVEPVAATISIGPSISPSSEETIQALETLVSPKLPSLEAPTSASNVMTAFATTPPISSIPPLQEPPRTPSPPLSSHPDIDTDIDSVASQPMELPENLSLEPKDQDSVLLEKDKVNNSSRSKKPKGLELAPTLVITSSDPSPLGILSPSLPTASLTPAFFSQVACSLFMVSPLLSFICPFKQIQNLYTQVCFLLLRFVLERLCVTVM
# How it was run: as §1
# [16] = target: T10, ETV2 (Homo sapiens, UniProt O00321 1-342); details: protein: recombinant; tags: N-terminal GST; dsDNA, one strand shown
# T10 sequence: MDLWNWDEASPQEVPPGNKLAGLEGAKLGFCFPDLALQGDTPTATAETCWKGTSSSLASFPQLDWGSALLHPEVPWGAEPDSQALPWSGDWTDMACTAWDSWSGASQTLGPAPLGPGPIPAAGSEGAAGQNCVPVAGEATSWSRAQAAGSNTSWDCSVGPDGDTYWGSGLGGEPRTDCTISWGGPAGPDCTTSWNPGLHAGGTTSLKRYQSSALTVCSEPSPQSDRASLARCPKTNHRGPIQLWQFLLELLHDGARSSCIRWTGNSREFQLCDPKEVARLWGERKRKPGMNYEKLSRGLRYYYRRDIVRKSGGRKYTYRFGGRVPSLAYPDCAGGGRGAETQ
# How it was run: as §1
# [17] = target: T11, ELF3 (Homo sapiens, UniProt P78545 1-371); details: protein: recombinant; tags: N-terminal GST; dsDNA, one strand shown
# T11 sequence: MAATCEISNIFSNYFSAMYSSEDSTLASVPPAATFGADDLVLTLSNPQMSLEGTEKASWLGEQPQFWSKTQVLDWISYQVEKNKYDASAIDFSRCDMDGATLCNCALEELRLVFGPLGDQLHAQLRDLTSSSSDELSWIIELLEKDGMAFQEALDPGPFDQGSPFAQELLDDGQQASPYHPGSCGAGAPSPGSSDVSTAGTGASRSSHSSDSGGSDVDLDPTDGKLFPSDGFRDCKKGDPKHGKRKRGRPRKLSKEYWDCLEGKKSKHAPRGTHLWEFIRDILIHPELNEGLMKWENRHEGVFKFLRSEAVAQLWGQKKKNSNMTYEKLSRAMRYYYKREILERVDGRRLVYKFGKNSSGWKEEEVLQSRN
# How it was run: as §1
# [18] = target: CRX (Homo sapiens, UniProt O43186 1-299); details: protein: recombinant; tags: N-terminal GST; dsDNA, one strand shown
# CRX, sequence (O43186 whole entry): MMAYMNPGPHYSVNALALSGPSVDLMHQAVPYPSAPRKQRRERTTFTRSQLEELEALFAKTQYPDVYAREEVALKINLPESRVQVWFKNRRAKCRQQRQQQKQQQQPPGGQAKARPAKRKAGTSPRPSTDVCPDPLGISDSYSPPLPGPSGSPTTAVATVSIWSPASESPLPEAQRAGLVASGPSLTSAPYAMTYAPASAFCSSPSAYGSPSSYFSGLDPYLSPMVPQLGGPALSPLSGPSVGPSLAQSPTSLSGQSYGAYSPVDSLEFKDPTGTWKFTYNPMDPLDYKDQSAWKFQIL
# How it was run: as §1
# [19] = target: ETV1 (Homo sapiens, UniProt P50549 1-477); details: protein: recombinant; tags: N-terminal GST; dsDNA, one strand shown
# ETV1, sequence (P50549 whole entry): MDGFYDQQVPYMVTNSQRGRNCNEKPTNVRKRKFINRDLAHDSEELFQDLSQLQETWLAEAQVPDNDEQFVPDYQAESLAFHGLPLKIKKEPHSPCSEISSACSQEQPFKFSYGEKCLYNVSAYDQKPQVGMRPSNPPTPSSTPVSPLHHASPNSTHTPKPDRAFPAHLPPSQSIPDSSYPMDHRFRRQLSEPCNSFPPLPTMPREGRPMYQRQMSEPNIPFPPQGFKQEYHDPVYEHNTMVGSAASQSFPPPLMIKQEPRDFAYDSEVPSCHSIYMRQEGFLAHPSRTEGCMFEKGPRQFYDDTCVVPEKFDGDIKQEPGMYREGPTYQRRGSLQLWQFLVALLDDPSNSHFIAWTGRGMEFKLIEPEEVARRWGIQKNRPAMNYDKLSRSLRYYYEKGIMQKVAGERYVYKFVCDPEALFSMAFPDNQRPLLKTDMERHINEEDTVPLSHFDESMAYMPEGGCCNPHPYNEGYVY
# How it was run: as §1
sequence,measurement,setting,value
CTCATC,binding signal,[1],"1.5 fold enrichment (6-mer frequency, TF over GST control)"
same,binding signal,[2],"1.36 fold enrichment (6-mer frequency, TF over GST control)"
same,binding signal,[3],"1.41 fold enrichment (6-mer frequency, TF over GST control)"
same,binding signal,[4],"1.34 fold enrichment (6-mer frequency, TF over GST control)"
same,binding signal,[5],"1.35 fold enrichment (6-mer frequency, TF over GST control)"
same,binding signal,[6],"1.35 fold enrichment (6-mer frequency, TF over GST control)"
same,binding signal,[7],"1.21 fold enrichment (6-mer frequency, TF over GST control)"
same,binding signal,[8],"1.41 fold enrichment (6-mer frequency, TF over GST control)"
same,binding signal,[9],"1.47 fold enrichment (6-mer frequency, TF over GST control)"
same,binding signal,[10],"1.34 fold enrichment (6-mer frequency, TF over GST control)"
same,binding signal,[11],"1.34 fold enrichment (6-mer frequency, TF over GST control)"
same,binding signal,[12],"1.27 fold enrichment (6-mer frequency, TF over GST control)"
same,binding signal,[13],"1.49 fold enrichment (6-mer frequency, TF over GST control)"
same,binding signal,[14],"1.35 fold enrichment (6-mer frequency, TF over GST control)"
same,binding signal,[15],"1.32 fold enrichment (6-mer frequency, TF over GST control)"
same,binding signal,[16],"1.45 fold enrichment (6-mer frequency, TF over GST control)"
same,binding signal,[17],"1.49 fold enrichment (6-mer frequency, TF over GST control)"
same,binding signal,[18],"1.32 fold enrichment (6-mer frequency, TF over GST control)"
same,binding signal,[19],"1.4 fold enrichment (6-mer frequency, TF over GST control)"
